Holding throughout (settings): mRNA level, 48 h; actives raise or lower the signal
Read-out in experiment [1]: HGF (gene 3082)
Put plainly: LTEA_HepaRG_HGF: Life Technologies and Expression Analysis (LTEA) Assay for Hepatocyte Growth Facto (HGF) using HepaRG (AID 2283505). The essentials:
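Read-out is HGF transcript level by qRT-PCR, normalized to three housekeeping genes, fitted bidirectionally against 0.5% DMSO vehicle. Human HepaRG cells received test chemicals for 48 h at up to 100 uM.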

Read-out in experiment [2]: Insulin Like Growth Factor 1 (IGF1), IGF1 (gene 3479)
Put plainly: LTEA_HepaRG_IGF1: Life Technologies and Expression Analysis (LTEA) Assay for Insulin Like Growth Factor 1 (IGF1) using HepaRG (AID 2283506). In short, it runs like this:
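Cells are thawed, plated and cultured 48 h, then exposed in duplicate to chemical (highest 100 uM, half-log steps, 0.5% DMSO) for another 48 h. Total RNA is analysed by Fluidigm qRT-PCR for IGF1 expression relative to vehicle.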

Read-out in experiment [3]: Intercellular Adhesion Molecule 1 (ICAM1), ICAM1 (gene 3383)
Kind of experiment: LTEA_HepaRG_ICAM1: Life Technologies and Expression Analysis (LTEA) Assay for Intercellular Adhesion Molecule 1 (ICAM1) using HepaRG (AID 2283507). In short, it runs like this:
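Readout is qRT-PCR mRNA level, normalized to three housekeeping genes and fitted bidirectionally against 0.5% DMSO vehicle. Human HepaRG cultures received compound for 48 h, top concentration 100 uM with half-log dilutions.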

Read-out in experiment [4]: Interleukin 6 (IL6), IL6 (gene 3569)
Put plainly: LTEA_HepaRG_IL6: Life Technologies and Expression Analysis (LTEA) Assay for Interleukin 6 (IL6) using HepaRG (AID 2283509). The essentials: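 Changes in IL6 mRNA, up or down relative to 0.5% DMSO controls, were derived from concentration-response curves in human HepaRG cells treated for 48 h at up to 100 uM, with ACTB, GAPDH and POLR2A as normalizers.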

Read-out in experiment [5]: Interleukin 6 Receptor (IL6R), IL6R (gene 3570)
Kind of experiment: LTEA_HepaRG_IL6R: Life Technologies and Expression Analysis (LTEA) Assay for Interleukin 6 Receptor (IL6R) using HepaRG (AID 2283510). The essentials: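 Cells were thawed, plated and cultured 48 h, then medium was changed to serum-free induction medium. Chemicals were added in duplicate (100 uM top, half-log steps, 0.5% DMSO) for 48 h. Lysates were analyzed by qRT-PCR for IL6R expression.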

Read-out in experiment [6]: Potassium channel subfamily K member 1 (KCNK1), KCNK1 (gene 3775)
Kind of experiment: LTEA_HepaRG_KCNK1: Life Technologies and Expression Analysis (LTEA) Assay for Potassium channel subfamily K member 1 (KCNK1) using HepaRG (AID 2283511). The essentials: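 Human HepaRG cultures receive test chemicals for 48 h in 0.5% DMSO, top concentration 100 uM with half-log dilutions. Induction or suppression of KCNK1 mRNA relative to DMSO is derived by bidirectional fitting of qRT-PCR data.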

Read-out in experiment [7]: Keratin 19 (KRT19), KRT19 (gene 3880)
Put plainly: LTEA_HepaRG_KRT19: Life Technologies and Expression Analysis (LTEA) Assay for Keratin 19 (KRT19) using HepaRG (AID 2283512). The essentials: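 KRT19 transcript levels, measured by Fluidigm qRT-PCR against three housekeeping genes, are fitted for gain or loss of signal relative to DMSO. Human HepaRG cells receive test chemicals (top 100 uM, half-log steps, 0.5% DMSO) for 48 hours.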

Read-out in experiment [8]: JUN Transcription Factor, JUN (gene 3725)
Kind of experiment: LTEA_HepaRG_JUN: Life Technologies and Expression Analysis (LTEA) Assay for JUN Transcription Factor using HepaRG (AID 2283513). In short, it runs like this: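 Read-out is JUN transcript level by TaqMan qRT-PCR, normalized to ACTB, GAPDH and POLR2A, after 48 h chemical treatment of HepaRG cells. Concentration-response spanned eight half-log points up to 100 uM in 0.5% DMSO.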

Read-out in experiment [9]: Lipase C (LIPC), LIPC (gene 3990)
Kind of experiment: LTEA_HepaRG_LIPC: Life Technologies and Expression Analysis (LTEA) Assay for Lipase C (LIPC) using HepaRG (AID 2283514). The essentials:
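In this multiplexed gene-expression screen, human HepaRG cultures received test chemicals for 48 h across eight concentrations with 100 uM highest, in duplicate. Values reflect LIPC mRNA induction or suppression versus DMSO vehicle, from normalized qRT-PCR.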

Read-out in experiment [10]: Lipoprotein lipase (LPL), LPL (gene 4023)
Kind of experiment: LTEA_HepaRG_LPL: Life Technologies and Expression Analysis (LTEA) Assay for Lipoprotein lipase (LPL) using HepaRG (AID 2283515). In short, it runs like this:
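Concentration-response testing used half-log steps from 100 uM in 0.5% DMSO on human HepaRG cells, 48 h, duplicate wells. Phenobarbital 1 mM served as induction control; LPL mRNA was normalized to ACTB, GAPDH, POLR2A.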

Read-out in experiment [11]: MicroRNA 122 (MIR122), gene 406906
Put plainly: LTEA_HepaRG_MIR122: Life Technologies and Expression Analysis (LTEA) Assay for MicroRNA 122 (MIR122) using HepaRG (AID 2283516). Note: the transcript read is the microRNA miR-122. In short, it runs like this:
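Human liver HepaRG cultures receive test chemicals for 48 h at eight half-log concentrations from 100 uM. Expression is quantified by qRT-PCR with ACTB/GAPDH/POLR2A normalization and fitted bidirectionally against 0.5% DMSO.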

Read-out in experiment [12]: matrix metalloproteinase-10 (MMP10), MMP10 (gene 4319)
Kind of experiment: LTEA_HepaRG_MMP10: Life Technologies and Expression Analysis (LTEA) Assay for matrix metalloproteinase-10 (MMP10) using HepaRG (AID 2283517). The essentials: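 In differentiated HepaRG cultures kept in 0.5% DMSO, test chemicals act for 48 h over an eight-point range with a top dose of 100 uM. Expression is then quantified by TaqMan RT-PCR against ACTB, GAPDH and POLR2A.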

Read-out in experiment [13]: MYC, MYC (gene 4609)
Put plainly: LTEA_HepaRG_MYC: Life Technologies and Expression Analysis (LTEA) Assay for MYC using HepaRG (AID 2283518). In short, it runs like this: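 HepaRG, ~100,000 cells/well, collagen I; 48 h plating; serum-free induction medium; 48 h dosing, duplicate, 100 uM top, half-log, 0.5% DMSO; total RNA → qRT-PCR MYC; gain/loss fit vs DMSO.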

Read-out in experiment [14]: matrix metalloproteinase-3 (MMP3), MMP3 (gene 4314)
Put plainly: LTEA_HepaRG_MMP3: Life Technologies and Expression Analysis (LTEA) Assay for matrix metalloproteinase-3 (MMP3) using HepaRG (AID 2283519). In short, it runs like this:
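Human liver HepaRG cultures received chemicals (top concentration 100 uM, 0.5% DMSO) for 48 h in duplicate. MMP3 mRNA induction or loss was then assessed via TaqMan qRT-PCR with housekeeping-gene normalisation.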

Read-out in experiment [15]: Paternally Expressed 10 (PEG10), PEG10 (gene 23089)
Put plainly: LTEA_HepaRG_PEG10: Life Technologies and Expression Analysis (LTEA) Assay for Paternally Expressed 10 (PEG10) using HepaRG (AID 2283520). In short, it runs like this:
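Human HepaRG cultures are dosed for 48 h across an eight-point half-log series starting at 100 uM, with 0.5% DMSO as vehicle and baseline. Gain or loss of PEG10 transcript is measured by qRT-PCR and fitted in both directions.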

Read-out in experiment [16]: Nuclear factor NF-kappa-B p105 subunit (Homo sapiens) (UniProt P19838)
Put plainly: LTEA_HepaRG_NFKB1: Life Technologies and Expression Analysis (LTEA) Assay for Nuclear Factor Kappa B Subunit 1 (NFKB1) using HepaRG (AID 2283521).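 Note: TaqMan qRT-PCR transcript normalised to ACTB GAPDH and POLR2A housekeeping genes.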 The essentials:
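Differentiated human HepaRG cells were exposed for 48 h in serum-free induction medium to eight concentrations (top 100 uM, half-log steps, 0.5% DMSO), in duplicate. NFKB1 mRNA was measured by TaqMan qRT-PCR, normalized to ACTB/GAPDH/POLR2A, and fitted bidirectionally against DMSO.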

Read-out in experiment [17]: Protein phosphatase 2A (PPP2R4), PTPA (gene 5524)
Kind of experiment: LTEA_HepaRG_PPP2R4: Life Technologies and Expression Analysis (LTEA) Assay for Protein phosphatase 2A (PPP2R4) using HepaRG (AID 2283522). The essentials:
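Cells were plated, cultured 48 h, switched to serum-free induction medium, then dosed for 48 h (8 points, max 100 uM, 0.5% DMSO). RNA was isolated and PPP2R4 expression measured by TaqMan qRT-PCR.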

Read-out in experiment [18]: Phosphatase and tensin (PTEN), PTEN (gene 5728)
Kind of experiment: LTEA_HepaRG_PTEN: Life Technologies and Expression Analysis (LTEA) Assay for Phosphatase and tensin (PTEN) using HepaRG (AID 2283523). In short, it runs like this: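 Expression of PTEN is quantified in the human liver line HepaRG following two days of dosing (top concentration 100 uM, half-log dilutions, 0.5% DMSO). Values derive from bidirectional curve fitting relative to DMSO controls.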

Read-out in experiment [19]: solute carrier (SLC22A1), SLC22A1 (gene 6580)
Kind of experiment: LTEA_HepaRG_SLC22A1: Life Technologies and Expression Analysis (LTEA) Assay for solute carrier (SLC22A1) using HepaRG (AID 2283524). In short, it runs like this: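 Transcript induction or suppression of SLC22A1 in human HepaRG cultures is scored after 48 h chemical treatment, with DMSO (0.5%) as baseline for bidirectional fitting. Concentrations span eight half-log points topping at 100 uM.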

Read-out in experiment [20]: Insulin-like growth factor-binding protein 1 (IGFBP1), IGFBP1 (gene 3484)
Kind of experiment: LTEA_HepaRG_IGFBP1: Life Technologies and Expression Analysis (LTEA) Assay for Insulin-like growth factor-binding protein 1 (IGFBP1) using HepaRG (AID 2283508). In short, it runs like this: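 Thawed HepaRG cells are plated for 48 h, switched to serum-free induction medium, then dosed in duplicate for another 48 h (100 uM top, half-log steps). Lysates in RLT go to qRT-PCR, and gain or loss of signal is fitted relative to vehicle.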

Activity calls are given as the source filed them. Rule for the calls: active = hit-call score of the fitted dose curve at least 0.9, where 1 is the maximum; inactive = score below 0.9.

Chain of Nuclear factor NF-kappa-B p105 subunit (Homo sapiens) (P19838 whole entry, looked up): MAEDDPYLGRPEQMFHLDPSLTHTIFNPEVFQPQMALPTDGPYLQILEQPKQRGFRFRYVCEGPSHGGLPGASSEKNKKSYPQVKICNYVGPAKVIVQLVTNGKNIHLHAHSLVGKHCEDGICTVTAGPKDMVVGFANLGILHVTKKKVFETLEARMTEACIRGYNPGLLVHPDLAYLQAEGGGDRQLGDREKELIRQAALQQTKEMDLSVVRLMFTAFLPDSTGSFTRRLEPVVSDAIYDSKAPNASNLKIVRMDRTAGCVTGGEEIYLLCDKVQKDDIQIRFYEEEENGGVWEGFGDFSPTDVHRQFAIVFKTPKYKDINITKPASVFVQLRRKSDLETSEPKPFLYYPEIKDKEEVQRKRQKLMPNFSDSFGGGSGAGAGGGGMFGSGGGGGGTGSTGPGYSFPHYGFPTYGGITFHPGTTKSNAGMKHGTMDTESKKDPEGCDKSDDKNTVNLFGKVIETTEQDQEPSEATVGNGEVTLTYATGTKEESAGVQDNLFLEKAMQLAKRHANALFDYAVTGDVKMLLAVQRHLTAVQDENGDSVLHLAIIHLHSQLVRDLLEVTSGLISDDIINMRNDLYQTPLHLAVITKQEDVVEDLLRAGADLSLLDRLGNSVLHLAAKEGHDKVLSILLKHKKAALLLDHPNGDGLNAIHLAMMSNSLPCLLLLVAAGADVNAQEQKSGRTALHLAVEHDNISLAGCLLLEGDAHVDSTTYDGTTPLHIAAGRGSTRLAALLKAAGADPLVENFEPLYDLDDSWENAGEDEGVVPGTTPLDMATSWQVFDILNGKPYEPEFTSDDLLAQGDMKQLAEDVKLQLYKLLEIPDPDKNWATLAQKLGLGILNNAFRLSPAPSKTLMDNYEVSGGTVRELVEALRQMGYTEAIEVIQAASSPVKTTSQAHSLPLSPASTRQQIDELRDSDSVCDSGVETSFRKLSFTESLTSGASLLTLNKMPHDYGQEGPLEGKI

Take `CCCCCCCCCc1ccc(O)cc1`: the molecule was classed as inactive in experiment [1], in experiment [2], in experiment [3], in experiment [4], in [5] and in [6]. Further, the molecule was classed as inactive in [7], in experiment [8], in experiment [9], in experiment [10], in [11] and in [12]. For the same molecule, the outcome in experiment [13], in experiment [14], in experiment [15], in [16], in [17] and in experiment [18] was inactive. Further, the molecule was called inactive in experiment [19].
Turning to `CO/C=C(/C(=O)OC)c1ccccc1COc1cccc(C(F)(F)F)n1`, the AC50 in experiment [1] was 50 µM (active); in [2], 5.31 µM (active); in [3] it was 8.33 µM (active); in experiment [4] it was 9.02 µM (active); in experiment [6], 27.8 µM (active); in [7] it was 12.4 µM (active). The AC50 in experiment [8] was 50 µM (active); in experiment [9] it was 22.6 µM (active); in [10], 9.42 µM (active); in experiment [11], 6.86 µM (active); in experiment [12], 12.6 µM (active); in experiment [13] it was 9.71 µM (active). Moreover, the concentration at half-maximal activity (AC50) is 23.9 µM (active) in experiment [14] and 5.3 µM (active) in [19]. Moreover, the call in [5], in experiment [16], in [17] and in [18] was inactive.
Turning to `Clc1ccc(C(c2ccccc2Cl)C(Cl)(Cl)Cl)cc1` (centres undefined), the result in experiment [1], in experiment [3], in experiment [20], in experiment [4], in experiment [5] and in experiment [11] was inactive. Also, the molecule was called inactive in experiment [12], in [13], in experiment [14], in [16], in [17] and in experiment [18]. The result in experiment [19] was inactive. In addition, the half-maximal activity concentration (AC50) is 31.3 µM (active) in experiment [2], 20.4 µM (active) in experiment [7], 84.4 µM (active) in experiment [9] and 89.7 µM (active) in [10].

These data come from PubChem BioAssay (EPA / NIEHS).
